Test results: PMC4336329 (PLoS ONE, 2015)
Out of some 310,000 compounds screened, about 14,000 (4.5%) showed an effect of 50% or more. The effect is printed as a negative number. This is one part of a sample in which strong results are shown more often than they occur.

Target: human ether-à-go-go-related gene (hERG) potassium channel (human, UniProt Q12809)
Assay: primary screen, population patch clamp on CHO cells stably expressing hERG; higher = less effect of the substance
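Also: peak tail current of the secondary pulse compared with the same well before compound.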

Chain of human ether-à-go-go-related gene (hERG) potassium channel (Q12809 whole entry, looked up): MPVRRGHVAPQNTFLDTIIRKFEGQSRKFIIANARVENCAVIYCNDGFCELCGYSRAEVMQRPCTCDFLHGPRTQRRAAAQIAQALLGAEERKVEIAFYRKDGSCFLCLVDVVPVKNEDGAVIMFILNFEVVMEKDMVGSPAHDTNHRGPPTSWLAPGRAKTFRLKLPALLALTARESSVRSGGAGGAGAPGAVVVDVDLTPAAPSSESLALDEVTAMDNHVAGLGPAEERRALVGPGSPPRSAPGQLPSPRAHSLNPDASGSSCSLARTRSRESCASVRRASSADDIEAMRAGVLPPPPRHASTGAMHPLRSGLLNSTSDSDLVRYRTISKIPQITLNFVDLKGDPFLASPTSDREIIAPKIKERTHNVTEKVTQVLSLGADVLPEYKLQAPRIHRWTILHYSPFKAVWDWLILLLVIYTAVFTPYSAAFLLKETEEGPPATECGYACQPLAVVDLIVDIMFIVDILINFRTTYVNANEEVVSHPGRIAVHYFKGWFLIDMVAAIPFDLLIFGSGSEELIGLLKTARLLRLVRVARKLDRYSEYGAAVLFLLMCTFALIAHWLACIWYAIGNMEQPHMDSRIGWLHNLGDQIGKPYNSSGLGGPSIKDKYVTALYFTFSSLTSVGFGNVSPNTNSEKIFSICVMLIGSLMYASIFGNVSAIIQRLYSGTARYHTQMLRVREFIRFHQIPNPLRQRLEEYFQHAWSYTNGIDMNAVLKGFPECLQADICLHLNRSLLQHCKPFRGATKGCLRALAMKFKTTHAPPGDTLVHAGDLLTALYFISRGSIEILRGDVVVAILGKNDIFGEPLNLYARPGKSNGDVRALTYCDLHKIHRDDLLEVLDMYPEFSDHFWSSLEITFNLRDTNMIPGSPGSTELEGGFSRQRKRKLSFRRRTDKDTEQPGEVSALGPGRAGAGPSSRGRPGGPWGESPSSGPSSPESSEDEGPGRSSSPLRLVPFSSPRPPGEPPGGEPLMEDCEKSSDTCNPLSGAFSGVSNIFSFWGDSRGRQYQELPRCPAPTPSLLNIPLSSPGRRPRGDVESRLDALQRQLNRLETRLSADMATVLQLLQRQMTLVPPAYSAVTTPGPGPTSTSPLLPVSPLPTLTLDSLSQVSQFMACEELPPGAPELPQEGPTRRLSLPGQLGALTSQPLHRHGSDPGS

SMILES | hERG current change (%, negative = inhibition) at 10uM [%]
COc1ccc(Cl)cc1NC(=O)CN1CCN(S(=O)(=O)N2CCCCC2)CC1 | -9.48
COc1ccccc1N1CCN(CC(C)N(C(=O)C2CCCCC2)c2ccccn2)CC1 (centres unmarked) | -67.9
CC(C)CN(C(=O)c1cccc(S(=O)(=O)N2CCCCC2)c1)C1CCS(=O)(=O)C1 (centres unmarked) | 0.956
CC(C)CSc1nnc2c3ccccc3n(C)c2n1 | -11.9
CC(C)[C@H](NC(=O)OCc1ccccc1)C(=O)OCc1cc(=O)oc2cc(O)ccc12 | -46.7
O=C(OCC(=O)N1CCCC1=O)C1CCN(S(=O)(=O)c2ccc(Cl)c(C(F)(F)F)c2)CC1 | 5.31
COc1ccc2c(c1)C(c1cccs1)=NNC(c1cccnc1)=N2 | 10.4
NC(=O)C(=O)N/N=C/c1c[nH]c2ccc(Br)cc12 | 12.7
Cc1cccc(N2CCN(Cc3nc(-c4ccc(F)cc4F)oc3C)CC2)n1 | -41.3
O=C(C1CCC1)N1CCN(S(=O)(=O)c2ccc(Br)cc2Cl)CC1 | -21.8
CCCCOc1ccc(C(=O)C(CN2CCOCC2)c2ccccc2)cc1 (centres unmarked) | -1.42
O=c1[nH]c(=S)n(-c2ccccc2)c(O)c1/C=N/N1CCOCC1 | -2.11
N#CCCN(C(=O)COC(=O)c1ccc2c(c1)NC(=O)CS2)c1ccc2c(c1)OCCO2 | -22.8
C/C(=N/Nc1ccc(F)cc1)c1ccc(Cl)s1 | 8.69
CC(=O)N1CC[n+]2c(-c3ccc(Cl)cc3)csc21.[Br-] | -1.19
CCCCC1=CC2=CC(=O)C(C)(OC(=O)CC)C(=O)C2=CN1Cc1ccc(OC)cc1 (centres unmarked) | -55.1
O=C(CCN1CCN(CC(=O)Nc2ccccc2Cl)CC1)Nc1ccccc1F | -69.1
O=c1[nH][nH]c(C(F)(F)F)c1C=NCc1ccc(Cl)cc1 | -1.88
COc1ccc(Cn2nnnc2C(c2ccccn2)N2CCN(c3cc(Cl)ccc3C)CC2)cc1 (centres unmarked) | -9.87
O=C(Cc1cccs1)N1CCN(c2ccc([N+](=O)[O-])cc2)CC1 | -66.1
CCOC(=O)COc1ccc(C(=O)Nc2cccc(Cl)c2C)cc1 | 18.9
Cc1ccc(C)c(NC(=O)C2C3CCCC2C3c2ccccc2)c1 (centres unmarked) | 6.75
CCOC(=O)N1CCC(NC(=O)C2CCCN(C(=O)c3cc4sccc4n3C)C2)CC1 (centres unmarked) | -5.34
O=C(NC1CCS(=O)(=O)C1)/C(=C/c1ccc(Cl)cc1)NC(=O)c1ccccc1 (centres unmarked) | -55
COCCCNC(=O)Cn1cc(C(C)=O)c2ccccc21 | 17.7
Br.COc1cc2c(cc1OC)-c1c(OC)c(OC)cc3c1[C@H](C2)[NH+](C)CC3 | -16.7
O=C(NCCC1=CCCCC1)C1CCN(c2nc3ccccc3o2)CC1 | -13.9
CCOC(=O)N1CCN(C(=O)CN(C)S(=O)(=O)c2ccc(Cl)cc2)CC1 | 8.13
COc1cc(NC(=O)COc2ccc(-n3ccnc3)cc2)cc(OC)c1 | -51.3
